Assay [1] addresses Estrogen receptor (Homo sapiens) (UniProt P03372). Briefly: OT_ER_ERaERa_1440: Odyssey Thera (OT) 24-hour HEK293T Protein-Complementation Assay for Estrogen Receptor-alpha/-alpha Homodimer (AID 2283349).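 Also: hits raise fluorescence above DMSO for agonists and antagonists alike.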 The procedure, abridged: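 Protein-fragment complementation between two human ERα ligand-binding domains (aa 310-547) in stably transfected HEK293T cells was monitored after 24 h treatment, using fluorescence intensity relative to vehicle controls.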

Assay [2] shares this target. The assay can be described thus: OT_ER_ERaERa_0480: Odyssey Thera (OT) 8-hour HEK293T Protein-Complementation Assay for Estrogen Receptor-alpha/-alpha Homodimer (AID 2283351).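 Also: rise in fluorescence from reassembled reporter fragments on ERα LBD homodimer in nucleus or whole cell.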 The procedure, abridged:
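HEK293T, stable ERα LBD (aa 310-547) PCA homodimer; 8 h compound exposure; fluorescence intensity, laser scanning cytometer; positive fitting direction, DMSO baseline.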

The target of assay [3] is T1, Estrogen receptor (Homo sapiens) + Estrogen receptor beta (Homo sapiens) (UniProt P03372+Q92731). Briefly: OT_ER_ERaERb_0480: Odyssey Thera (OT) 8-hour HEK293T Protein-Complementation Assay for Estrogen Receptor-alpha/-beta Heterodimer (AID 2283352). A digest of the protocol:
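Fluorescence intensity readout from a protein-fragment complementation reporter in HEK293T; ER-alpha/ER-beta LBD heterodimer. Dosing 8 h. Gain-of-signal fit relative to DMSO negative control; laser scanning cytometry of whole-well cell population.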

Assay [4] deals with T1, Estrogen receptor (Homo sapiens) + Estrogen receptor beta (Homo sapiens). The assay can be described thus: OT_ER_ERaERb_1440: Odyssey Thera (OT) 24-hour HEK293T Protein-Complementation Assay for Estrogen Receptor-alpha/-beta Homodimer (AID 2283356).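 Also: heteromer of ER alpha and ER beta binding domains; hits raise reporter fluorescence and both agonists and antagonists give an increase.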 The procedure, abridged: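 Readout: mean fluorescence intensity in nucleus (agonists) or nucleus plus cytoplasm (antagonists), read by laser scanning cytometer after 24 h compound exposure of HEK293T cells carrying ERα/ERβ LBD fragment-complementation constructs; DMSO baseline.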

In assay [5] the target is Estrogen receptor beta (Homo sapiens) (UniProt Q92731). The assay can be described thus: OT_ER_ERbERb_0480: Odyssey Thera (OT) 8-hour HEK293T Protein-Complementation Assay for Estrogen Receptor-beta/-beta Homodimer (AID 2283357).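 Also: active means signal gain over DMSO baseline.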 The procedure, abridged: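 Cells (HEK293T, stable ER-beta LBD PCA pair) are treated 8 hours, fixed and Draq5-stained; signal is fluorescence intensity increase relative to vehicle, fitted in the gain direction.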
Chain of Estrogen receptor beta (Homo sapiens) (Q92731 whole entry, looked up, the tested form may be a part): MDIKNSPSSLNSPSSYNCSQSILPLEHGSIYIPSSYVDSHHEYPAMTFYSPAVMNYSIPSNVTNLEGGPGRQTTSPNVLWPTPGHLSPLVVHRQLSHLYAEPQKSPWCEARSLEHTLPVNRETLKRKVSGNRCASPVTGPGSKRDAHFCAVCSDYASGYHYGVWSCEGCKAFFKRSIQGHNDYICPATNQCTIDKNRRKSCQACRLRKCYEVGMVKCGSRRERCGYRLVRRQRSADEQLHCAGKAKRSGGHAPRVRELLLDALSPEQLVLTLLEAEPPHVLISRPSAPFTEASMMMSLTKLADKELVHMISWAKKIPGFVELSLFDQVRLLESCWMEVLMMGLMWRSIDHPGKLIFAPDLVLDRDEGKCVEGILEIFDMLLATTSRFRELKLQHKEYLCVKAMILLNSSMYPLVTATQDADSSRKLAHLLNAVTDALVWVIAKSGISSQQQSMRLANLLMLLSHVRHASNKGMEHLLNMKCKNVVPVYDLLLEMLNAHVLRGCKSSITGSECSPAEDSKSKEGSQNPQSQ

In assay [6] the target is human Thyroid Receptor Alpha (TRa), THRA (gene 7067) (UniProt P10827). The assay can be described thus: NVS_NR_hTRa_Antagonist: NovaScreen (NVS) Nuclear Receptor Binding Assay for human Thyroid Receptor Alpha Antagonism (TRa) (AID 2283362).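 Also: activity is loss of signal relative to DMSO baseline.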 A digest of the protocol:
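AlphaLISA chemiluminescent immunoassay readout, taken 1 h post-dosing in a cell-free system with extracted protein. Activity was scored as signal loss against DMSO negative control, from duplicate single-concentration (25 uM) testing followed by concentration-response follow-up.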

Assay [7] deals with PGR (gene 5241) (UniProt P06401). Briefly: NVS_NR_hPR: NovaScreen (NVS) Nuclear Receptor Binding Assay for human Progestron Receptor (PR) (AID 2283360).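 Also: active means loss of bound radioligand signal versus DMSO baseline.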 A digest of the protocol:
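Competitive displacement of a labelled radioligand from T47D-derived receptor protein is measured in a cell-free format. Initial testing uses 25 uM in duplicate, with positive and negative controls on every plate.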

Assay [8] concerns the target Androgen Receptor/SRC-1 Co-activator, AR (gene 367) (UniProt P10275). Briefly: OT_AR_ARSRC1_0960: Odyssey Thera (OT) 16-hour HEK293T Protein-Complementation Assay for Androgen Receptor/SRC-1 Co-activator (AID 2283353).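 Also: actives raise the signal above DMSO so potency reflects increased AR and SRC-1 complex.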 A digest of the protocol:
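Split-Venus PCA, AR/SRC-1 fusions, stable HEK293T; 16 h compound exposure; imaged at 488 and 635 nm; N/C ratio (488 nm channel), min 400 cells/image; positive-direction fit, DMSO baseline.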

The target is the same in assay [9]. Briefly: OT_AR_ARSRC1_0480: Odyssey Thera (OT) 8-hour HEK293T Protein-Complementation Assay for Androgen Receptor/SRC-1 Co-activator (AID 2283354).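 Also: hits raise the complementation signal above DMSO so AC50 marks enhancers.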 A digest of the protocol:
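Measures AR/SRC-1 binding by Venus YFP fragment complementation in HEK293T stable lines at 8 h post-dose. Imaging quantifies the 488nm nucleus/cytoplasm ratio in ≥400 cells; DMSO defines baseline.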

Assay [10] has as its target bovine Estrogen Receptor (ER), ESR1 (gene 407238) (UniProt P49884). The assay can be described thus: NVS_NR_bER: NovaScreen (NVS) Nuclear Receptor Binding Assay for bovine Estrogen Receptor (ER) (AID 2283345).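 Also: actives lower the bound radioligand count which means they displace the ER ligand.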 A digest of the protocol: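 Bovine uterine membranes; tritiated or iodinated radioligand; competitive displacement; 18 h; scintillation read; DMSO negative control; 25 uM duplicates, then concentration series for actives.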

In assay [11] the target is Retinoic acid receptor alpha (Homo sapiens) (UniProt P10276). Briefly: NVS_NR_hRAR_Antagonist: NovaScreen (NVS) Nuclear Receptor Binding Assay for human Retinoic Acid Alpha Receptor Antagonism (RAR) (AID 2283358). A digest of the protocol: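 TR-FRET, cell-free, antagonist format; 2 h incubation after dosing; DMSO = baseline; signal loss fitted; 25 uM duplicate primary, then conc. series.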
Chain of Retinoic acid receptor alpha (Homo sapiens) (P10276 whole entry, looked up): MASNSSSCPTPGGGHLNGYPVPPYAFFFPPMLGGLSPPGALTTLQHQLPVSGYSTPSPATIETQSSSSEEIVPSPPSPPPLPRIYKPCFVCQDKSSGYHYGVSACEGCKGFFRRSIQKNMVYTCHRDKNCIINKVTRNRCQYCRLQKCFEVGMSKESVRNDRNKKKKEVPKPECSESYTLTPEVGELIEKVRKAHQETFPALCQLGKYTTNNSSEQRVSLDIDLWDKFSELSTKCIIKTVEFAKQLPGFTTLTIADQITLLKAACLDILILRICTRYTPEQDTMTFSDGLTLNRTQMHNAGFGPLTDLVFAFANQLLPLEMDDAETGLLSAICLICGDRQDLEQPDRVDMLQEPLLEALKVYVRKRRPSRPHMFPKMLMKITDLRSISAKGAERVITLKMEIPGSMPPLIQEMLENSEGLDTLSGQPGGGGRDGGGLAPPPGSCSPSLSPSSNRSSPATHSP

Assay [12] has as its target rat Mineralocorticoid Receptor (MR), Nr3c2 (gene 25672) (UniProt P22199). The assay can be described thus: NVS_NR_rMR: NovaScreen (NVS) Nuclear Receptor Binding Assay for rat Mineralocorticoid Receptor (MR) (AID 2283355). A digest of the protocol:
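Adrenalectomized rat brain supernatant was dosed with test chemical, then radioligand binding was measured by scintillation counting at 24 h. Initial testing ran in duplicate at 25 uM, followed by concentration series for actives.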

Results filed as inconclusive are left out. The source made the active and inactive calls. The calls were made as follows: active = hit-call score of the fitted dose curve at least 0.9, where 1 is the maximum; inconclusive = response in the unintended direction; inactive = score below 0.9.

Chain of Androgen Receptor/SRC-1 Co-activator, AR (gene 367) (P10275 whole entry, looked up, the tested form may be a part): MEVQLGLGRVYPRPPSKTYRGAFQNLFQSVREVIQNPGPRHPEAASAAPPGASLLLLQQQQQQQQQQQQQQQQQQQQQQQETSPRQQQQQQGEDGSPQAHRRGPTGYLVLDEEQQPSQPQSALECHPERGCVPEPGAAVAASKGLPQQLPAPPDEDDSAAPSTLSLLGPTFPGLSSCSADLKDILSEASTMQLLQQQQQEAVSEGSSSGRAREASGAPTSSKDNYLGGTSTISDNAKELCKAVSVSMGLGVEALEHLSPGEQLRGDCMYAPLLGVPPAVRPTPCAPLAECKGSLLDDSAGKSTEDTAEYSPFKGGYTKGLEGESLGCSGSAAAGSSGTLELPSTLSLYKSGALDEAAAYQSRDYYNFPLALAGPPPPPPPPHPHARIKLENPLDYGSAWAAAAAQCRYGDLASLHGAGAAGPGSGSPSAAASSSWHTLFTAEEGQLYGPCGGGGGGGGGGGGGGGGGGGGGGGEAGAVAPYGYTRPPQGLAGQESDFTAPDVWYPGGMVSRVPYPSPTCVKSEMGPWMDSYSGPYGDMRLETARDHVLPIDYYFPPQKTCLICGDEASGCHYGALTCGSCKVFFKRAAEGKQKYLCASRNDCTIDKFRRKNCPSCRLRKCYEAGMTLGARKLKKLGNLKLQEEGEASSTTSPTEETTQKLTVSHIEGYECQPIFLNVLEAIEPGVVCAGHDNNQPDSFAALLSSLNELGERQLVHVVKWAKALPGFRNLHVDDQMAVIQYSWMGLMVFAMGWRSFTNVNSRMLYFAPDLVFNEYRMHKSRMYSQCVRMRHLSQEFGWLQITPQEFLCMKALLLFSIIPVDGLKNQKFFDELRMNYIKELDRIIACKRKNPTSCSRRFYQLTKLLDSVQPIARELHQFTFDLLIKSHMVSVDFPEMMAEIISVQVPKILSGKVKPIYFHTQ
Chain of Estrogen receptor (Homo sapiens) (P03372 whole entry, looked up, the tested form may be a part): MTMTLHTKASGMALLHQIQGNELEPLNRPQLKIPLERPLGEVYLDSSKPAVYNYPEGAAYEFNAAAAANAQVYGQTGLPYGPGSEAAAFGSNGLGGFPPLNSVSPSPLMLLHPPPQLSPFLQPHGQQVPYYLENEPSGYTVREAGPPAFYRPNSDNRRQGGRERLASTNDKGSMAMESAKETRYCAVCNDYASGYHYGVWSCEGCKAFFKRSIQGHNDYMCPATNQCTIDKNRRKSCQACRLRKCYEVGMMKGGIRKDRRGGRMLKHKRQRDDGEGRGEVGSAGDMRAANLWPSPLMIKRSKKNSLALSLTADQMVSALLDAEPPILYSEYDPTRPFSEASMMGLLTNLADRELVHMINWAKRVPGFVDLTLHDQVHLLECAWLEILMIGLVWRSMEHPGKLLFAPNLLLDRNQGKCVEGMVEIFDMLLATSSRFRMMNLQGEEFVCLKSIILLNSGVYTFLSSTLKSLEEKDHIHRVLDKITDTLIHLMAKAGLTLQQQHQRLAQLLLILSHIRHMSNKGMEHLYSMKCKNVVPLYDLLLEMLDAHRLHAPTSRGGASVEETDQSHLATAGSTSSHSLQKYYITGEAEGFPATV
T1 sequence (P03372 whole entry, looked up, the tested form may be a part): as above
T1 sequence (Q92731 whole entry, looked up, the tested form may be a part): as the sequence (Q92731 whole entry, looked up, the tested form may be a part) above
Chain of rat Mineralocorticoid Receptor (MR), Nr3c2 (gene 25672) (P22199 whole entry, looked up): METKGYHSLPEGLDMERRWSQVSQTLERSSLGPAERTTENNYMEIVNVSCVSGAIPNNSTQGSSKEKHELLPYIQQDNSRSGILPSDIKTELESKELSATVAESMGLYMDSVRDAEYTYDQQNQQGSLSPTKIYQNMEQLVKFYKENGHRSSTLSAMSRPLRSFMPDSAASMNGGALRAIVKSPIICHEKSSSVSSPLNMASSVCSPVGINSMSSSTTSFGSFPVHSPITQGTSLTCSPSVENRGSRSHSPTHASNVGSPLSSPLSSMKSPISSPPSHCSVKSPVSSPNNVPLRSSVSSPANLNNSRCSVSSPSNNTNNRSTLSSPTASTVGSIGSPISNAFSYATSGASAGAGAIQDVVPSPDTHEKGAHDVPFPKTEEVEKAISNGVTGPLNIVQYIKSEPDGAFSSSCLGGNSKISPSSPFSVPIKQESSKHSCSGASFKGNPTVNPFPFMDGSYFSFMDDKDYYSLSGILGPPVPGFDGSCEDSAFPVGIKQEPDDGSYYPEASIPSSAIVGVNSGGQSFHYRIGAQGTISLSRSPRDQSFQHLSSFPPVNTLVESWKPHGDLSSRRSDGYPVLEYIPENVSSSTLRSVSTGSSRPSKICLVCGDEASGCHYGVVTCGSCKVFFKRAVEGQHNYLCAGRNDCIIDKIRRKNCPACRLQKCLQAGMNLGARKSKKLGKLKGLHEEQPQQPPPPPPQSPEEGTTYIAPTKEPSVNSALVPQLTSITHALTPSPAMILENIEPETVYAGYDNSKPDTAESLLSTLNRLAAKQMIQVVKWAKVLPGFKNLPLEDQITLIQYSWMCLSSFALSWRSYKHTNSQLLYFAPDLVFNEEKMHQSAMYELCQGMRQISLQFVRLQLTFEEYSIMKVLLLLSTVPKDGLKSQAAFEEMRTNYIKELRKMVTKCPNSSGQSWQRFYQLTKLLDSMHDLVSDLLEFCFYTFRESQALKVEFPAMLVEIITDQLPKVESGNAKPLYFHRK
Chain of human Thyroid Receptor Alpha (TRa), THRA (gene 7067) (P10827 whole entry, looked up): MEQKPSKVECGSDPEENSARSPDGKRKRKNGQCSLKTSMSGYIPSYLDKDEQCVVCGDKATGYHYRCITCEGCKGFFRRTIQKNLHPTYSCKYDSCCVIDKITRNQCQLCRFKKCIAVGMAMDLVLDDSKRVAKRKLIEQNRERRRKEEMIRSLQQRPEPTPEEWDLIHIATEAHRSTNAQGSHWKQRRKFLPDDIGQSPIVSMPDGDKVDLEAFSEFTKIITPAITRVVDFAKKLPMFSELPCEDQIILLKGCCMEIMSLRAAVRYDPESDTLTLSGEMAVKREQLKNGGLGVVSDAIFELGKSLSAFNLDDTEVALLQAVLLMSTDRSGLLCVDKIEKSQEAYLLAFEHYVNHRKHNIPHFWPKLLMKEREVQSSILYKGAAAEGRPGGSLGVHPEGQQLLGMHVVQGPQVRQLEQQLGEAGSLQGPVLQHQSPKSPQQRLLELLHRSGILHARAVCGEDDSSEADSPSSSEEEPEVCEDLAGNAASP
Chain of PGR (gene 5241) (P06401 whole entry, looked up): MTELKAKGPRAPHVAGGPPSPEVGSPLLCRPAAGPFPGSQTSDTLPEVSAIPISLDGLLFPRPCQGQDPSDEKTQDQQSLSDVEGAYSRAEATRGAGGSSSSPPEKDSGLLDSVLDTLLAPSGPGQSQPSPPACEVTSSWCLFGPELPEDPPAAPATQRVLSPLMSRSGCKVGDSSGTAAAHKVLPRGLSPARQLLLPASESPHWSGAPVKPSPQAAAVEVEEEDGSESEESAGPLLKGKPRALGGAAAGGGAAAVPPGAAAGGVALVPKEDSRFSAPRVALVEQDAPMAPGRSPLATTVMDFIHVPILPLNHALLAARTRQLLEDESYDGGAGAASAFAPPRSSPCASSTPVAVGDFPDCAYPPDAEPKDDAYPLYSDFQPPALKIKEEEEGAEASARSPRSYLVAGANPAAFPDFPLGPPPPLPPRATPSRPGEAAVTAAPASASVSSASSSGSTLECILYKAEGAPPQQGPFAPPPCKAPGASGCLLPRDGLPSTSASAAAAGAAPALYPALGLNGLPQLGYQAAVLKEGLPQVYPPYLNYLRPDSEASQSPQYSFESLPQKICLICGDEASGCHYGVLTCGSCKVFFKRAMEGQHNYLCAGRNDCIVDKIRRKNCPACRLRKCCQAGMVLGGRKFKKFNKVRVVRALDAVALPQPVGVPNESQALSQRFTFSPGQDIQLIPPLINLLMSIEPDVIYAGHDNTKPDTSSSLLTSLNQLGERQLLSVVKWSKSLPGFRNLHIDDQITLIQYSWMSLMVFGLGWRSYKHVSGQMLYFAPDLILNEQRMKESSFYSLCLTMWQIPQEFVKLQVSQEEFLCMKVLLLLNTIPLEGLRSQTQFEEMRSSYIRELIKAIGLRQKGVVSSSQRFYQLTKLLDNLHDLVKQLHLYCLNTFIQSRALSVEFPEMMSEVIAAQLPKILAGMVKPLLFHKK

As usually defined, the AC50 is the concentration at which the activity in the assay is half-maximal. As for `Cc1c(C(=O)O)c(O)cc2c1C(=O)c1c(O)c([C@@H]3O[C@H](CO)[C@@H](O)[C@H](O)[C@H]3O)c(O)c(O)c1C2=O`, the outcome in assay [1], in assay [2], in assay [3], in assay [4] and in assay [5] was inactive. The half-maximal activity concentration (AC50) in assay [6] was 17.3 µM (active).

As to `CCOC(=O)C(C)(C)Oc1ccc(Cl)cc1`, the call in [1], in assay [2], in [3], in assay [4], in assay [5] and in [7] was inactive. Moreover, in assay [6], the call was inactive.

On to `CC1(C)NC(=O)NC1=O`, for which the outcome in [1] and in [2] was inactive.

As to `CC(C)(C)c1cc(O)c(C(C)(C)C)cc1O`, the call in [1], in assay [2], in assay [3], in assay [9] and in assay [5] was inactive. For the same compound, in assay [8], the AC50 is 50 µM (active).

`CCNc1cccc(C)c1`: the call in [1] and in assay [2] was inactive.

On to `CC=Cc1ccc(O)c(OC)c1`, for which the results for the AC50 in assay [1] and in assay [2] were 73.5 µM (active) and 57.6 µM (active), respectively.

As for `NS(=O)(=O)c1cc2c(cc1Cl)NCNS2(=O)=O`, the compound was called inactive in [1], in [2], in assay [3] and in assay [5].

Regarding `COc1ccc2c(c1)c(CC(=O)O)c(C)n2C(=O)c1ccc(Cl)cc1`, the call in assay [10], in assay [1], in assay [8], in [9] and in assay [11] was inactive.

In the case of `CCCCCCOCCO`, the call in [1], in assay [2], in assay [3] and in assay [4] was inactive.

As to `C1CCC(SSC2CCCCC2)CC1`, the outcome in [1] and in assay [2] was inactive. Moreover, the concentration at half-maximal activity (AC50) in assay [3] was 50 µM (active); in assay [5], 34.1 µM (active).

For the compound `Cc1cc(=O)[nH]c(=S)[nH]1`, the outcome in assay [1] and in assay [2] was inactive.

On to `Cc1ccc(C)c(C)c1`, for which the compound was called inactive in assay [1], in [2], in assay [3], in [8], in assay [9] and in assay [5].

As for `CNC(=O)[C@H]1O[C@@H](n2cnc3c(NCc4cc(Cl)ccc4OCc4cc(C)no4)ncnc32)[C@H](O)[C@@H]1N`, the AC50 in assay [1] is 11.9 µM (active). Moreover, the result in [2], in assay [3], in assay [8], in [9] and in assay [5] was inactive.

Consider `OC[C@@H](O)[C@@H](O)[C@H](O)[C@H](O)CO`, for which the result in [1] and in assay [2] was inactive.

As to `Cc1oc(-c2ccccc2)nc1CCOc1cccc2c1ccn2CCC(=O)O`, the compound was classed as inactive in assay [1], in assay [2] and in assay [3].

Consider `CC(=O)C(C)=CC1C(C)=CCCC1(C)C` (stereo not drawn), for which the result in [1] and in [2] was inactive.

In the case of `O=c1[nH]cc(F)c(=O)[nH]1`, the result in assay [1], in assay [2], in [3], in [12] and in [5] was inactive.

In the case of `Cc1cccc([N+](=O)[O-])c1C`, the result in assay [1], in assay [2], in assay [3], in assay [8] and in [5] was inactive.

As to `C=CCc1ccc(O)c(OC)c1`, the compound was called inactive in assay [1] and in assay [2].

Turning to `CCOC(=O)CCC(=O)OCC`, the compound was classed as inactive in [1], in assay [2], in assay [3] and in [5]. Also, the AC50 in assay [12] was 25 µM (active).

As to `CC(=O)OC/C=C(\C)CCC=C(C)C`, the result in assay [1] and in assay [2] was inactive.

Consider `CCCCCC(=O)O`, for which the call in assay [1], in [2], in [3], in assay [8], in assay [4] and in assay [5] was inactive.
